Assay results taken from PubChem BioAssay.
Active and inactive are the calls of the source. Unless noted, how the calls were made is not given here.

What was measured:
[1] = anti-His antibody binders, primary screen, artefact control for SMM control protein annotation, biochemical, small-molecule microarray, 635 nm fluorescence (AID 1128); conditions: anti-His Alexa647 antibody binding, higher = more signal;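 further: score merges feature fluorescence with signal-to-noise for each printed compound spot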
[2] = test system: Human papillomavirus type 1a E7 protein (residues 1-88); experiment: HPV1a E7 small-molecule binders, primary screen, biochemical, small-molecule microarray, residues 1-88, 635 nm (AID 1129); conditions: small-molecule microarray binding, fluorescence 635 nm; higher = more signal
[3] = target: Focal adhesion kinase 1 (Homo sapiens) (UniProt Q05397); experiment: small-molecule microarray binders of FAK, primary screen, biochemical, 635/667 nm fluorescence, BSA, DTT (AID 1130); conditions: PTK2 binding, 635 nm fluorescence, higher = more signal;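 further: composite of spot emission at 667 nm and signal to noise over triplicate slides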
Chain of Focal adhesion kinase 1 (Homo sapiens) (Q05397 whole entry, looked up): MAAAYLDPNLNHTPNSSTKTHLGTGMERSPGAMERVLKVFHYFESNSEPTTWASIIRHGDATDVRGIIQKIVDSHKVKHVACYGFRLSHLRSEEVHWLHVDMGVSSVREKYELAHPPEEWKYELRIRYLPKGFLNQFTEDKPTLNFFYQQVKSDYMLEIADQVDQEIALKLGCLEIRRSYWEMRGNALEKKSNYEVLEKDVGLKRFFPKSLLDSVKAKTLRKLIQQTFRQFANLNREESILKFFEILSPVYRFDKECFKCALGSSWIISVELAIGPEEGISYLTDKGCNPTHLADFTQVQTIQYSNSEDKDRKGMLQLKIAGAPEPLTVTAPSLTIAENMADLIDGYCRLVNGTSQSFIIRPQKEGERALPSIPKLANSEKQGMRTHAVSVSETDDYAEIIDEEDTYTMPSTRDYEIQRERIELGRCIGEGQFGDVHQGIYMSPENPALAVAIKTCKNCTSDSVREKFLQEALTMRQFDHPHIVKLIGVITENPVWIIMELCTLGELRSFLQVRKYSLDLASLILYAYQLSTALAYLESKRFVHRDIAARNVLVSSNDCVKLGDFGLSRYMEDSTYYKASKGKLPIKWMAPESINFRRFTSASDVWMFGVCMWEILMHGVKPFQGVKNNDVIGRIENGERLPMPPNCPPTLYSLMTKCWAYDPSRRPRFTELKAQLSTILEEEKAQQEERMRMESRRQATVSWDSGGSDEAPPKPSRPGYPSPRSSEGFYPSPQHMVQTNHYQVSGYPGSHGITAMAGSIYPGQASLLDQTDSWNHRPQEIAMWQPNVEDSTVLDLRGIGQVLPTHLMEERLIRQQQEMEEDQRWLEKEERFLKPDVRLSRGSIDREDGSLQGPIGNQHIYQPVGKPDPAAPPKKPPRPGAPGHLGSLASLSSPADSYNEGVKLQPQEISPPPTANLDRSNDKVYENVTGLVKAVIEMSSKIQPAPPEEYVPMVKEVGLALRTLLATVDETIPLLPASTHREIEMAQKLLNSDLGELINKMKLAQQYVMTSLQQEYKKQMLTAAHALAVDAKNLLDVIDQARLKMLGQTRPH

[4] = test system: Fibrinogen (Alexa647-labelled); experiment: fibrinogen binders on compound microarrays, profiling panel, artefact control for SMM control-protein annotation, biochemical, small-molecule microarray, 635/667 nm fluorescence (AID 1131); conditions: fibrinogen-A647 binding fluorescence, higher = more signal;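 further: z-score merges 667 nm fluorescence with per-spot signal-to-noise over triplicate slides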
[5] = target: Follistatin (Homo sapiens) (UniProt P19883); experiment: follistatin binders on small-molecule microarrays, primary screen, biochemical, small-molecule microarray, 635/667 nm fluorescence (AID 1132); conditions: FST binding, 635 nm fluorescence, higher = more signal
Chain of Follistatin (Homo sapiens) (P19883 whole entry, looked up): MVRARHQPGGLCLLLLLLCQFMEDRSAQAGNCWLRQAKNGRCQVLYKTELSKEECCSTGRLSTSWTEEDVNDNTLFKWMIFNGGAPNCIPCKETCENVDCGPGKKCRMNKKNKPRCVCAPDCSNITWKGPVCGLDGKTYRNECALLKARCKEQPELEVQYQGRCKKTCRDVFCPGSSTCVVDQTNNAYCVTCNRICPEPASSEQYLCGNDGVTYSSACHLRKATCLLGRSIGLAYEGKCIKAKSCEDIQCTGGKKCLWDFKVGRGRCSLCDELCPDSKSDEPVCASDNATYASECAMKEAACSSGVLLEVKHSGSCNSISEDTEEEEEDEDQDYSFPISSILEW

[6] = target: Fibroblast growth factor 2 (Homo sapiens) (UniProt P09038); experiment: FGF2 binders on small-molecule microarrays, primary screen, biochemical, small-molecule microarray, 635/667 nm fluorescence (AID 1133); conditions: small-molecule microarray binding, FGF2, fluorescence 635/667; higher = more signal
Chain of Fibroblast growth factor 2 (Homo sapiens) (P09038 whole entry, looked up): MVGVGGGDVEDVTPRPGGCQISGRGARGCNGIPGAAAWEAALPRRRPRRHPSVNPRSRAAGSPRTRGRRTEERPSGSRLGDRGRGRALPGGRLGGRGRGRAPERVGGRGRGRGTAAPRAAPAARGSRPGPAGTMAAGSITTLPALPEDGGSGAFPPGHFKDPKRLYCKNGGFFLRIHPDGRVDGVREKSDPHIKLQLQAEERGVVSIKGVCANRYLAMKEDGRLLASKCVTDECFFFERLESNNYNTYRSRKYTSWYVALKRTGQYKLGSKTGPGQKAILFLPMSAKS

[7] = mitochondrial membrane potential change in A549 cells, profiling panel, cell-based, JC-1 fluorescence, basal, 24 h, 100 nL (AID 1138); conditions: higher = more signal;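 further: A549 lung adenocarcinoma cells under basal conditions with no added stimulus; test concentration not given here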
Lefty1 = Lefty1 binders on small-molecule microarrays, primary screen, biochemical, small-molecule microarray, 635/667 nm fluorescence (AID 1139); conditions: small-molecule microarray binding, fluorescence 635/667; higher = more signal
[8] = test system: wheat germ agglutinin (Triticum aestivum), Alexa647-labelled; experiment: wheat germ agglutinin binders on compound microarrays, profiling panel, artefact control for SMM control-protein annotation, biochemical, small-molecule microarray, 635/667 nm fluorescence (AID 1140); conditions: WGA-A647 binding, 635 nm fluorescence, higher = more signal;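 further: score merges 667 nm feature emission with signal to noise over triplicate slides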
[9] = target: Luciferin 4-monooxygenase (Photinus pyralis) (UniProt P08659); experiment: firefly luciferase enzyme inhibitors, primary screen, biochemical, luminescence, purified enzyme, 2006 set (AID 1141); conditions: SteadyGlo luminescence, 30 min, higher = more signal, called active from +8 up or from −8 down;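 further: cell-free assay with purified firefly luciferase at 100 ng per well in PBS; test concentration not given here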
Chain of Luciferin 4-monooxygenase (Photinus pyralis) (P08659 whole entry, looked up): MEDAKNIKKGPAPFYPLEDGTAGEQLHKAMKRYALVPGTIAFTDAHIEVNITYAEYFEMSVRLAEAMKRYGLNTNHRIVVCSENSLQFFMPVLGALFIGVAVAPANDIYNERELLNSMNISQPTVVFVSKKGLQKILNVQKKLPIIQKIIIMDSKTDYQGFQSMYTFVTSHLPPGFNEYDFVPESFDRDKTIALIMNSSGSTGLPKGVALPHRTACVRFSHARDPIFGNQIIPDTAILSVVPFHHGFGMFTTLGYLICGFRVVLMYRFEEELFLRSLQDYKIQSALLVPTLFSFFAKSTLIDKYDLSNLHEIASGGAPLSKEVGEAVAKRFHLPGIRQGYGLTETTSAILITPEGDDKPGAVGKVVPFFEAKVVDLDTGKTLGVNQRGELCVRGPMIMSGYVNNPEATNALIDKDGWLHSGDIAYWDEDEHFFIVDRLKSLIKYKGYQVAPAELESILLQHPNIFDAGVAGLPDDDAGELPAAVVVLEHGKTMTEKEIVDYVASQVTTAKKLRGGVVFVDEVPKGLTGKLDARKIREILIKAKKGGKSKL

[10] = test system: Wnt5a (protein binding on small-molecule microarray); experiment: Wnt5a binders on small-molecule microarray, primary screen, biophysical, 635/667 nm fluorescence (AID 1142); conditions: 635 nm fluorescence, higher = more signal;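 further: fluorescence read at 667 nm with signal to noise per printed feature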
[11] = cell viability in Huh7 cells, primary screen, cytotoxicity control for HCV replication inhibitor project, CellTiter-Glo luminescence, basal, 48 h (AID 1143); conditions: Huh7 HCV replicon, higher = more signal, called active from +8 up or from −8 down;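 further: Huh7 hepatoma cells carrying a hepatitis C replication reporter with no stimulus; test concentration not given here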
[12] = P. aeruginosa biofilm formation inhibitors, primary screen, PAO1 strain, BacTiter-Glo luminescence, LB-PBS (AID 1144); conditions: 12 h, higher = more signal
[13] = CREB reporter modulators without forskolin, primary screen, cell-based, PC12, CRE-LacZ reporter, unstimulated (AID 1145); conditions: no forskolin, luminescence, 4.5 h, higher = more signal, called active from +8 up or from −8 down
[14] = CREB reporter modulators under forskolin, primary screen, cell-based, PC12, CRE-LacZ reporter, forskolin-stimulated (AID 1146); conditions: luminescence, 4.5 h, higher = more signal, called active from +8 up or from −8 down;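 further: PC12 cells with 6xCRE LacZ reporter stimulated by forskolin 10 µM; beta-galactosidase reporter signal reflecting CREB driven transcription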
[15] = target: Streptavidin (Streptomyces avidinii) (UniProt P22629); experiment: streptavidin binders on small-molecule microarray, primary screen, artefact control for SMM compound annotation, biophysical, 635/667 nm fluorescence (AID 1147); conditions: streptavidin binding, higher = more signal;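 further: signal reflects streptavidin binding to arrayed compounds as a control protein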
Chain of Streptavidin (Streptomyces avidinii) (P22629 whole entry, looked up): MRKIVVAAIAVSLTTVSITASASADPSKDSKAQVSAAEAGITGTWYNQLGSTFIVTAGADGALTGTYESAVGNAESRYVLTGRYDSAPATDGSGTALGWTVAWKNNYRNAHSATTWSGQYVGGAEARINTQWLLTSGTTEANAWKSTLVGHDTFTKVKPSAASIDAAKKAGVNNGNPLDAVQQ

[16] = small-molecule binders of probe aInhba, primary screen, biochemical, small-molecule microarray, 635/667 nm fluorescence (AID 1148); conditions: higher = more signal;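 further: score merges 667nm spot fluorescence with signal-to-noise for antibody binding to printed compounds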
Torsin-1A (Homo sapiens) [17] = target: Torsin-1A (Homo sapiens) (UniProt O14656); experiment: torsin A binders from cell lysate, primary screen, small-molecule microarray, wild-type, 635/667 nm (AID 1149); conditions: COS7 hTOR1A-WT lysate, 635 nm fluorescence, higher = more signal
Chain of Torsin-1A (Homo sapiens) (O14656 whole entry, looked up): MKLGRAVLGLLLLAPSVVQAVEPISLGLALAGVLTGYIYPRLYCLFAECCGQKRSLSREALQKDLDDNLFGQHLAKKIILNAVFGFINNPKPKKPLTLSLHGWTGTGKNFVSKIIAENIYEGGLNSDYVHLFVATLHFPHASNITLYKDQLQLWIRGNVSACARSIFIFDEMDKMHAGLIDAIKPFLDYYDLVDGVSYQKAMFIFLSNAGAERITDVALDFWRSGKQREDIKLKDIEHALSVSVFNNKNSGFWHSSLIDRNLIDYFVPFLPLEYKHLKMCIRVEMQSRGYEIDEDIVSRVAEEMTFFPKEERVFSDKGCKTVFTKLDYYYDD

Torsin-1A (Homo sapiens) [18] = target: Torsin-1A (Homo sapiens) (UniProt O14656); experiment: small-molecule binders of mutant TOR1A in lysate, primary screen, cell lysate, small-molecule microarray, COS7 lysate, 635/667 nm fluorescence (AID 1150); conditions: COS7 hTOR1A mutant lysate, 635 nm fluorescence, higher = more signal;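 further: score pools 667 nm emission and signal to noise measuring lysate protein binding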
[19] = test system: Sonic hedgehog protein (Shh); experiment: small-molecule binders of Shh protein, primary screen, biochemical, small-molecule microarray, 635/667 nm fluorescence (AID 1151); conditions: small-molecule microarray binding, 635 nm fluorescence; higher = more signal;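 further: Shh protein binding to compounds spotted on small-molecule microarray slides; score combines spot fluorescence intensity with signal-to-noise across triplicate slides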

| SMILES | composite z-score [1] | composite z-score [2] | composite z-score [3] | composite z-score [4] | composite z-score [5] | composite z-score [6] | z-score [7] | composite z-score (Lefty1) | composite z-score [8] | z-score [9] | composite z-score [10] | z-score [11] | z-score [12] | z-score [13] | z-score [14] | composite z-score [15] | composite z-score [16] | composite z-score (Torsin-1A (Homo sapiens) [17]) | composite z-score (Torsin-1A (Homo sapiens) [18]) | composite z-score [19] |
| --- | --- | --- | --- | --- | --- | --- | --- | --- | --- | --- | --- | --- | --- | --- | --- | --- | --- | --- | --- | --- |
| [N-]=[N+]=NCc1ccccc1C[C@]1(C(=O)O)COC(c2ccc(OCCCO)cc2)=N1 | -0.615 | -1.13 | -0.217 | -2.49 | -0.21 | -0.855 | -0.103 | -0.212 | -0.0491 | -0.536 (inactive) | -0.333 | 0.432 (inactive) | 0.475 (inactive) | -0.426 (inactive) | -0.916 (inactive) | -0.878 | -0.13 | 0.861 | 0.0486 | -1.03 |
| COC(=O)[C@@]1(Cc2ccc(OC)cc2)[C@@H]2[C@@H](CC(=O)[C@H]2CC(=O)C(=O)N2CCCC2)CN1C(=O)c1ccccc1 | 2.96 | 1.27 | 0.888 | 1 | 0.713 | -0.256 | 0.483 | -0.265 | 1.47 | 0.596 (inactive) | 2.07 | -2.82 (inactive) | -0.98 (inactive) | 0.779 (inactive) | -0.013 (inactive) | 1.7 | 1.69 | 0.774 | 1.27 | -0.566 |
| Cc1ccc(F)cc1S(=O)(=O)N[C@@H]1CCN(Cc2ccc3c(c2)OCO3)C1 | -0.146 | -0.844 | -0.226 | 0.125 | 0.491 | 0.279 | 1.32 | 0.236 | -0.0476 | -0.391 (inactive) | -0.212 | -1.51 (inactive) | -0.455 (inactive) | 1.22 (inactive) | -0.714 (inactive) | -0.194 | -0.128 | 0.241 | 0.0733 | -0.0547 |
| CC(C)C[C@@H]1NC(=O)[C@@H]2C[C@H](C(=O)NCCCC[N+](C)(C)C)[C@H](c3ccc(O)cc3)N2C1=O | 2.63 | 0.643 | -0.133 | 0.354 | 1.42 | 1.76 | -0.694 | 1.67 | 0.479 | -0.948 (inactive) | 0.814 | -0.394 (inactive) | -1.08 (inactive) | 0.285 (inactive) | -0.387 (inactive) | 0.0306 | 0.0669 | 1.47 | 1.2 | 2.13 |
| COC(=O)c1c(CC[C@@H](CO)NC(=O)N[C@@H](Cc2ccccc2)Cn2cc(-c3cncn3C)nn2)oc(C(C)=O)c1C(=O)OC | 0.579 | 0.873 | -0.179 | 0.107 | 1.01 | -0.0088 | -0.691 | 0.847 | 0.391 | 0.879 (inactive) | -0.245 | -3.29 (inactive) | -0.662 (inactive) | -0.491 (inactive) | -0.566 (inactive) | -0.0808 | 0.0872 | 0.443 | 1.26 | 1.75 |
| COc1ccc([Si](C)(C)[C@@H]2[C@@H](CCO)O[C@]3(C(=O)N(Cc4ccccc4)c4ccc(N5C(=O)c6ccccc6Oc6ccccc65)cc43)[C@H]2C)cc1 | 0.176 | 0.106 | 0.0875 | -0.0507 | 0.0192 | -0.539 | -0.0766 | 0.172 | 0.204 | 0.762 (inactive) | -0.204 | -5.7 (inactive) | -0.332 (inactive) | 1.07 (inactive) | 1.07 (inactive) | -0.059 | -0.128 | -0.642 | -0.32 | 0.459 |
| N[C@@H](Cc1ccccc1)Cn1cc(C2(O)CCCCC2)nn1 | 0.124 | 0.062 | 0.0655 | 0.556 | 0.0725 | -0.445 | 0.375 | 0.333 | 0.128 | -0.377 (inactive) | -0.0937 | 0.08 (inactive) | 0.683 (inactive) | -0.244 (inactive) | 0.766 (inactive) | 0.984 | -0.0494 | 0.0636 | -0.0257 | -0.219 |
| COc1cccc(OC)c1C(=O)O[C@H]1[C@@H]2OC(=O)[C@H](Cc3cccc(Br)c3)C/C=C/C[C@@H](Cc3cccc(Br)c3)C(=O)O[C@H]2[C@@H](OC)O[C@@H]1CO | 0.267 | 1.1 | 0.573 | 0.383 | 1.38 | 1.28 | 1.27 | 0.742 | 0.0452 | -0.21 (inactive) | 0.125 | -1.74 (inactive) | -0.0318 (inactive) | -0.467 (inactive) | -0.201 (inactive) | -0.114 | -0.128 | -0.0031 | 0.529 | 1.23 |
| C=CC(CO)NC(=O)OCC1c2ccccc2-c2ccccc21 (stereo not given) | 0.311 | 0.421 | 0.476 | 0.578 | 0.763 | 0.415 | 0.02 | 0.618 | -0.105 | -0.409 (inactive) | 0.237 | 0.0812 (inactive) | 0.219 (inactive) | 1.03 (inactive) | 0.584 (inactive) | 0.0333 | -0.183 | 0.743 | 0.724 | 0.775 |
| CC(C)C[C@H]1NC(=O)[C@@H](C)NC(=O)[C@@]23C(=O)N[C@@H](Cc4ccccc4)C2[C@H](C)[C@@]2(C)O[C@H]2C3/C=C/C/C=C\CNC1=O (stereo not given in full) | 1.35 | 0.633 | 0.82 | -0.212 | 0.746 | 0.238 | -0.0228 | 0.754 | 0.532 | -0.327 (inactive) | -0.134 | -0.332 (inactive) | 0.541 (inactive) | 1.94 (inactive) | -0.435 (inactive) | -0.535 | -0.218 | -0.0221 | -0.145 | 1.41 |
